Records with an inconclusive call do not appear. A call without a number means that no potency is given here. The source made the active and inactive calls. Calls follow the shape of the dose curve; as a rule, active = well fitted cell-killing curve with a large enough effect; inconclusive = small, poorly fitted or top-dose-only effect; inactive = flat fitted curve, though single readings scatter.
Potency is read from the fitted curve at half-maximal effect.

The nature of this test: qHTS of pediatric cancer cell lines to identify multiple opportunities for drug repurposing: Primary screen for TC32 cells (AID 1347089). Also: nearly all actives have a fitted effect of over 60% in size. The conditions noted are these: TC32 Ewing sarcoma viability, CellTiter-Glo luminescence, 48 h; series mostly up to 45.8 µM. The text has this: Drug repurposing or repositioning has been offered as a strategy for drug development in oncology programs. This approach has special potential for childhood cancers and other rare or orphan diseases, where the expected return on new drug development has been a disincentive to pharmaceuticals.
In this project we exploit the poly-pharmacology of drugs to discover new indications via phenotypic screening of a panel of 19 well-characterized cell lines derived from solid tumors seen in children and adolescents. The goal is to identify approved drugs with previously unrecognized anticancer properties that has the potential to reveal new mechanisms and biological processes involved in carcinogenesis or drug resistance. We employed a titration-based paradigm (quantitative high-throughput screening or qHTS), where all compounds were tested at multiple concentrations for their effect on cell viability. Concentration-response curves (CRCs) were derived directly from the primary screen, and both potency and efficacy values were used to identify compounds with robust bioactivity profiles. We screened the NIH Chemical Genomics Center (NCGC) Pharmaceutical Collection (NPC) and Mechanism Interrogation Plate (MIPE) small molecule collections of approved and investigational compounds against these cell lines; and measured metabolically active cells after 48 hours of compound treatment as a proxy for cell viability.
Assay Submitter: Nathalia J. Martinez, National Center for Advancing Translational Sciences, National Institutes of Health, Rockville, MD, USA; email: natalia.martinez@nih.gov
[1] Shen, M et al. Quantitative high-throughput phenotypic screening of pediatric cancer cell lines identifies multiple opportunities for drug repurposing. Oncotarget 2017 Dec 19;9(4):4758-4772. PMID 29435139.
The cells were obtained from University of North Carolina (UNC), Pediatric Preclinical Testing Program (PPT), and Coriell Institute (CI).
qHTS cell viability assay:
Cells were assayed in growth media at a density of 500-1,000 cells/well. Five microliters of cells were dispensed into 1,536-well, white, solid-bottom, TC-treated plates (Greiner Bio One) using a multidrop dispenser and incubated at 37 degrees C, 5% CO2, under a humidified atmosphere for 5 hours. Twenty-three nanoliters of compounds and controls (neutral control DMSO or positive control bortezomib at final concentration of 2.3 uM) were subsequently transferred by Kalypsys pintool. For primary screens, the MIPE collection was tested at 11-point dilutions (final concentrations range from 0.78 nM to 46 µM) and the NPC collection at 8-point dilutions (final concentrations range from 0.59 nM to 46 µM). Compounds tested in follow-up screens were assayed at 11-point dilutions. Cells were incubated for 48 hours, followed by addition of 3 uL of CellTiter-Glo (Promega). After a 15min incubation at room temperature, samples were analyzed for luminescence intensity using a ViewLux High-throughput CCD imager equipped with clear filters.
Background: Quantitative high-throughput screening tests each substance at several concentrations.
With `O=C(c1ccc(C(=O)N2CCC(N3CCCC3)CC2)c(Nc2ccccc2)c1)N1CCC(N2CCCC2)CC1`, the Potency entry is “inactive”.
As for `Cc1nn(Cc2ccccc2Cl)c(C)c1CN(C)CC(O)COc1ccc(Cl)cc1` (stereo not given), the Potency entry was “inactive”.
In the case of `COc1cc(C=CC(=O)O)ccc1O`, the Potency entry was “inactive”.
To `CN[C@@H](C)[C@H]1[C@H](O)C[C@@]2(C)[C@@H]3CC[C@H]4C(C)(C)[C@@H](NC)CC[C@@]45C[C@@]35CC[C@]12C` belongs “inactive”; to `COc1c(C)c2c(c(O)c1CC=C(C)CCC(=O)OCCN1CCOCC1)C(=O)OC2`, 4.66 µM (active).
To `CC(NCCc1ccc(O)cc1)C(O)c1ccc(O)cc1` (stereo not given) belongs “inactive”; to `Cc1cc(NC(=O)Nc2ccc(N(C)C)cc2)c2cc(F)cc(F)c2n1`, “inactive”.
On to `COc1ccc(-c2cc(=O)c3c(O)cc(O[C@@H]4O[C@H](CO[C@@H]5O[C@@H](C)[C@H](O)[C@@H](O)[C@@H]5O)[C@@H](O)[C@H](O)[C@@H]4O)cc3o2)cc1O`, for which the Potency entry is “inactive”.
The entry for `C[C@]12C=CC(=O)C=C1CC[C@@H]1[C@@H]2[C@@H](O)C[C@@]2(C)[C@@H]1CC[C@]2(O)C(=O)CO` is “inactive”.
To `C=CC[N+]1([C@H]2C[C@H]3[C@@H]4CC[C@H]5C[C@H](O)[C@@H](N6CCOCC6)C[C@]5(C)[C@@H]4CC[C@]3(C)[C@H]2OC(C)=O)CCCC1` belongs “inactive”; to `CCCCN(CCCC)CC(O)c1cc(Cl)cc2c1-c1ccc(Cl)cc1C2=Cc1ccc(Cl)cc1` (stereo not given), “inactive”; to `CC(=O)N1CCN(c2ccc(OCc3nn(C)c(C)c3-c3cccc4c(CCCOc5cc(C)c(Cl)c(C)c5)c(C(=O)O)n(Cc5cccnc5)c34)cc2)CC1`, “inactive”.
The entry for `CO[C@H]1O[C@@H]2O[C@@]3(C)CC[C@@H]4[C@@H](C)CC[C@@H]([C@H]1C)[C@@]24OO3` is “inactive”; for `CNC(=O)c1cc(Oc2ccc(NC(=O)Nc3ccc(Cl)c(C(F)(F)F)c3)c(F)c2)ccn1` it is “inactive”; for `CCOC(=O)N1CCN([N+]([O-])=NOc2cc(ON=[N+]([O-])N3CCN(C(=O)OCC)CC3)c([N+](=O)[O-])cc2[N+](=O)[O-])CC1` it is “inactive”.
In the case of `COc1c(C)cnc(Cn2cnc3c(Cl)nc(N)nc32)c1C`, the Potency was 1.17 µM (active).
The entry for `CCCCC[C@H](O)C=C[C@H]1[C@H](O)CC(=O)[C@H]1CCCCCCC(=O)O` is “inactive”; for `CN1N=C(N)c2cn([C@@H]3O[C@H](COP(=O)(O)O)[C@@H](O)[C@@H]3O)c3ncnc1c23` it is 4.15 µM (active).
The figure for `C[C@@H]1[C@H](O)[C@@H](C)C=CC=CC=CC=CC=CC=CC=C[C@H](O[C@@H]2O[C@H](C)[C@H](O)[C@H](N)[C@@H]2O)C[C@@H]2O[C@](O)(C[C@@H](O)C[C@@H](O)[C@H](O)CC[C@@H](O)C[C@@H](O)CC(=O)O[C@H]1C)C[C@H](O)[C@@H]2C(=O)O` is 2.94 µM (active).
For `Cc1ccc(S(=O)(=O)OCC(=O)Nc2ccc(C(=O)O)c(O)c2)cc1`, the Potency result is “inactive”.
Turning to `N#Cc1ccc(Oc2ccc3c(c2)COB3O)cc1`, the Potency entry is “inactive”.
With `CCn1c(-c2nonc2N)nc2cncc(CNC3CCNCC3)c21`, the Potency result was “inactive”.
The entry for `Cc1ccccc1-n1c(Cn2nc(-c3cccc(O)c3)c3c(N)ncnc32)nc2cccc(C)c2c1=O` is “inactive”; for `Fc1ccc(C(c2ccc(F)cc2)N2CCN(CC=Cc3ccccc3)CC2)cc1` it is “inactive”.
To `COc1ccc(C=CC(=O)Nc2ccccc2C(=O)O)cc1OC` belongs “inactive”.
The entry for `O=C1NC(=O)C(=Cc2ccc(-c3ccc(F)cc3O)o2)S1` is “inactive”; for `O=S(=O)(O)c1ccc2cc(N=Nc3cc(S(=O)(=O)O)c4cccnc4c3O)ccc2c1` it is “inactive”.
For the molecule `CCN1CCC(n2cc(CNc3cc(Cl)c4ncc(C#N)c(Nc5ccc(F)c(Cl)c5)c4c3)nn2)CC1`, the Potency entry was “inactive”.
In the case of `CN(C)c1nc(Cc2ccc(NC(=O)c3ccc(C(F)(F)F)cc3)cc2)nc(N(C)C)c1CC(=O)O`, the Potency result was “inactive”.
Consider `COc1nc(C)cnc1NS(=O)(=O)c1cccnc1-c1ccc(-c2nnco2)cc1`, for which the Potency entry was “inactive”.
The entry for `CC(C)=CCCC(C)=CCCC(C)=CCCC(C)=CCCC(C)=CCCC(C)=CCCC(C)=CCCC(C)=CCCC(C)=CCO` is “inactive”; for `Cc1cccc(-c2[nH]c(C(C)(C)C)nc2-c2ccc3c(c2)OCO3)n1` it is 8.29 µM (active); for `CN1[C@H]2CC[C@H]1CC(OC(=O)c1c[nH]c3ccccc13)C2` (stereo not given in full) it is “inactive”.
The entry for `Cc1ccc2c(=O)c3cccc(CC(=O)O)c3oc2c1C` is “inactive”.
With `Clc1ccc(COC(Cn2ccnc2)c2ccc(Cl)cc2Cl)c(Cl)c1` (stereo not given), the Potency result was “inactive”.
To `NS(=O)(=O)c1cc(Cl)c(Cl)c(S(N)(=O)=O)c1` belongs “inactive”; to `OC[C@H]1O[C@@H](OCCc2ccc(O)cc2)[C@H](O)[C@@H](O)[C@H]1O`, “inactive”; to `COc1nccc(-c2c(-c3ccc(F)cc3)ncn2C2CCC(O)CC2)n1` (stereo not given), “inactive”.
To `COc1nccc(-c2c(-c3ccc(F)cc3)ncn2C2CCNCC2)n1` belongs “inactive”; to `CN(C)S(=O)(=O)c1ccc2c(c1)C(=Cc1cc3c([nH]1)CCCC3)C(=O)N2`, “inactive”.

The values above are taken from PubChem BioAssay (NCATS).
